Screening data as filed in PubChem.
This excerpt belongs to a sample that is enriched for hits.
GIRK2 activator – Activators of human GIRK2-containing channels; HEK293 GIRK2/NPY4 cells, thallium flux fluorescence; P48051; activation (% efficacy), % for hits at 37.5 µM; 34,000 tested, under 10 active;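 active = primary screen hit, no activity in plain HEK293 cells, and in GIRK2-only cells above 5% efficacy rising with concentration; inactive = the rest, including fluorescent compounds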;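 note: efficacy is normalized control-subtracted fluorescence 15 s after thallium addition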
Target sequence (P48051 whole entry, looked up): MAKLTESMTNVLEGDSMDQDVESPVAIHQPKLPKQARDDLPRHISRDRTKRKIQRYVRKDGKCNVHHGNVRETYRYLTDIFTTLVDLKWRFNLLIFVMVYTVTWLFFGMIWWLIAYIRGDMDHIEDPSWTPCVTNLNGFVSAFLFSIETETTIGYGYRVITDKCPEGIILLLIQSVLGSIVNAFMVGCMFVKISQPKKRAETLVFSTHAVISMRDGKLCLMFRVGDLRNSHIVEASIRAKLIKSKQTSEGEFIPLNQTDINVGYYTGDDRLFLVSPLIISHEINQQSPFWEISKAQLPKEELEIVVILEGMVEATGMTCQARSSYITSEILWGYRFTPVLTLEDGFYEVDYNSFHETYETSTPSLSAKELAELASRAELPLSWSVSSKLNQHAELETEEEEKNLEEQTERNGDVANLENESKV
GluA2 TARP mod – modulates AMPAR-stargazin complexes; O88602+P19491; AID 1259245; 40,000 compounds, 3.5% hits; calls only at 30 µM; HEK293 GluA2+stargazin, membrane potential dye (FDSS), glutamate EC50; hits were called plate by plate, in both directions;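 active = any of four per-well response measures lying three or more SD from its plate-wide compound average, in either direction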
Calls only; - = inactive; . = no result shown; + = active, no number; ! = a repeat was not active.

SMILES | GIRK2 activator | GluA2 TARP mod
Cc1ccc(C(=O)Nc2ccc(C(=O)NCCNC(=O)c3ccccc3C)cc2)cc1 | . | +
Cc1cc(NC(=O)c2ccc(S(=O)(=O)N(C)Cc3ccccc3)cc2)n(C)n1 | - | .
Cc1ccc(-c2nnc(CN3CCC(Cc4ccccc4)CC3)o2)cc1 | - | +!
Cc1ccnc(C(=O)Nc2ccc(Nc3cc(N4CCOCC4)nc(C)n3)cc2)n1 | - | .
O=C(CCCS(=O)(=O)c1ccccc1)Nc1nc2ccc([N+](=O)[O-])cc2s1 | - | +
CC(C(=O)Nc1ccc(F)c([N+](=O)[O-])c1)N1C(=O)c2ccccc2S1(=O)=O (centres undefined) | - | -
Cc1ccc(-c2ccc(SCC(=O)NC3CCCCC3)nn2)c(C)c1 | - | +
CC(=O)Nc1cc([N+](=O)[O-])ccc1O | - | -
C=CCN1C(=O)C(C)(C)COc2cc(NC(=O)C3CCCO3)ccc21 (centres undefined) | - | -
COc1ccccc1-c1nnc(NC(=O)c2ccccc2)o1 | . | -
COc1cccc(CCNC(=O)CC2CCCCN2S(=O)(=O)c2ccccc2)c1 (centres undefined) | . | -
O=C(Cn1c(C2CC2)nc2c(cnn2-c2ccccc2)c1=O)Nc1ccccc1F | - | .
Cc1cn(C)nc1C(=O)Nc1nc2ccc(S(C)(=O)=O)cc2s1 | - | +
O=C(COc1cccc2c1CCN(Cc1ccccc1)C2=O)NC1CCCCC1 | . | -
O=C(C1CCCC1)N1CCN(c2ccc(-c3ccc(Cl)cc3)nn2)CC1 | - | +
Cc1nc(NC(=O)c2ccc(S(=O)(=O)N(C)Cc3ccccc3)cc2)sc1C | - | -
COc1ccc(OC)c(NC(=O)c2ccc(N3CCCCS3(=O)=O)cc2)c1 | - | -
O=C(CSc1ccc(NC(=O)c2cccs2)nn1)NCc1ccc2c(c1)OCO2 | - | -
COc1ccc(F)cc1S(=O)(=O)Nc1cccc(-c2ccc(=O)n(C)n2)c1 | - | +
CC1(C)N=C(SCC(=O)Nc2ccc(F)cc2F)C(c2ccccc2)=N1 | - | -
CSc1ccc(-c2noc(CSc3nc4ccccc4c(=O)n3Cc3ccco3)n2)cc1 | . | -
CC(C)S(=O)(=O)c1ccc(CC(=O)N2CCC(c3ccsc3)CC2)cc1 | - | +
O=C(NCC(O)Cc1ccccc1)Nc1cccc(C(F)(F)F)c1 (centres undefined) | - | +
COc1cc(COCC2CCN(C(=O)CC(c3ccccc3)c3ccccc3)CC2)cc(OC)c1 | - | -
CCc1ccc(N2C(=O)C3N=NN(CC(=O)Nc4cccc(C)c4C)C3C2=O)cc1 (centres undefined) | - | -
SMILES | GIRK2 activator | GluA2 TARP mod
O=C1NC2(CCN(S(=O)(=O)c3ccccc3Cl)CC2)C(=O)N1CCc1ccccc1 | - | .
Cc1cc(C)cc(N2C(=O)N(Cc3ccc(Br)cc3F)C3CS(=O)(=O)CC32)c1 (centres undefined) | - | -
CCCCS(=O)(=O)NCCNc1ccc(Nc2cc(C)ccn2)nn1 | - | .
O=S(=O)(Nc1cccc(C(F)(F)F)c1)c1c(Cl)cccc1Cl | - | +
COc1ccc(SCCC(=O)Nc2nc3c(s2)CCCC3)cc1 | - | -
CCOCCn1c(N2CCN(CCc3ccccc3)CC2)nc2c1c(=O)[nH]c(=O)n2C | . | -
COc1ccccc1N1CCN(CCNC(=O)C2CCCC2)CC1 | . | -
C=CCn1c(SCC(=O)NCc2ccco2)nc2scc(-c3ccccc3Cl)c2c1=O | - | +
COc1cccc(OC)c1C(=O)NCC(c1cccs1)N1CCOCC1 (centres undefined) | - | -
Cn1c(=O)c2c(ncn2Cc2ccccc2)n(C)c1=O | . | -
O=C(NCc1ccc(Cl)cc1)C(=O)N1CCN(Cc2ccc3c(c2)OCO3)CC1 | . | -
COc1ccc(S(=O)(=O)Nc2nc3ccccc3nc2NCCC2=CCCCC2)cc1 | . | -
O=S(=O)(c1cc(F)ccc1F)N1CCC(Cn2ccnc2-c2ccccc2)CC1 | - | +
COc1cc(S(=O)(=O)Nc2ccc(-c3cn4cccc(C)c4n3)cc2)c(OC)cc1C | . | +
Cc1noc(C2CN(S(=O)(=O)c3cccc(Cl)c3C)C2)n1 | - | +
Cc1cc(C)n(-c2ccc(N3CCCC(C(=O)Nc4cccc(Cl)c4Cl)C3)nn2)n1 (centres undefined) | - | -
O=C(OCN1C(=O)c2ccccc2C1=O)C1CCCCC1 | . | -
Cn1c(=O)c2c(nc(NCc3ccccc3)n2CC(=O)N=Nc2c(O)[nH]c3ccccc23)n(C)c1=O | . | +
COc1cccc(-n2c(=O)[nH]c3c(C(N)=O)nc(-c4ccccc4OC)nc32)c1 | - | -
COc1ccc(Cl)cc1C(=O)NCC(O)(c1ccccc1)C1CC1 (centres undefined) | . | +
COc1ccc(NC(=O)Cn2cc(OC)c(=O)cc2CSc2nnnn2C)cc1OC | - | +
Cn1c(=O)c2cc(C(=O)NCc3cccs3)sc2n(C)c1=O | - | -
Cc1nc(N2CCCCC2)cc(N2CCN(C(=O)c3ncccn3)CC2)n1 | - | -
CCOc1ccc(NC(=O)Nc2ccc3nc(C)n(-c4ccc(C)cc4)c(=O)c3c2)cc1 | . | -
CCOC(=O)CSc1nc2sc(C)cc2c(=O)n1Cc1ccco1 | . | -
SMILES | GIRK2 activator | GluA2 TARP mod
Cc1ccc(C(CNC(=O)NC2CCCCC2)N2CCOCC2)cc1 (centres undefined) | - | +
CC1CCN(C(=O)c2cc(N3C(=O)C(C)(C)CS3(=O)=O)ccc2Cl)CC1 | - | -
Cc1cc(C(=O)Nc2sc3c(c2-c2nc4ccccc4s2)CCN(Cc2ccccc2)C3)on1 | . | +
Cc1cc(NC(=O)C(=O)NC2CCCCCC2)ccc1N1CCCC1=O | - | -
c1coc(CNc2nc(N3CCOCC3)nc(N3CCOCC3)n2)c1 | - | -
Cc1cc(NC(=O)c2cccc3ccccc23)n(C(C)C)n1 | - | .
Cc1ccc(S(=O)(=O)N2CCCc3cc(NC(=O)c4ccccc4)ccc32)cc1 | . | -
COc1cccc(C(CNC(=O)C2CCCCC2)N2CCOCC2)c1 (centres undefined) | . | +
O=S(=O)(Nc1ccc2c(c1)OCCO2)c1c(Cl)cccc1Cl | - | -
O=S(=O)(c1cccs1)N1CCC(Cn2c(C(F)(F)F)nc3ccccc32)CC1 | - | +
Cc1nn(C(C)(C)C)c(OC(=O)c2ccccc2Br)c1S(=O)(=O)c1ccccc1 | . | +
Cn1c(O)c(N=Nc2nc3c(c(=O)[nH]c(=O)n3C)n2CCCOc2ccccc2)c(=O)n(C)c1=O | . | -
COc1cc([N+](=O)[O-])cc2sc(NC(=O)CCCS(=O)(=O)c3ccccc3)nc12 | - | +
Cc1ccc(Nc2nc(NCc3ccccn3)nc3[nH]ncc23)cc1C | - | .
O=C(Nc1ccc2c(c1)CN(C(=O)c1cccs1)CC2)c1ccc2nsnc2c1 | - | -
COc1ccc(CC(=O)Nc2ccc(CC(=O)N3CCCC3)cc2)cc1 | - | -
O=C(CC1CCCCN1S(=O)(=O)c1ccccc1)NCc1cccs1 (centres undefined) | . | -
COc1ccc(C(=O)CN2CCC(c3nnc(C)s3)CC2)cc1 | - | -
COCCNc1nc2c(S(=O)(=O)c3ccccc3)nnn2c2ccc(Cl)cc12 | - | -
CC(C)Cn1c(-c2ccccc2)cn2c3c(=O)n(C)c(=O)n(C)c3nc12 | - | -
CC(C)NC(=O)Cn1cc(-c2nc(-c3cnccn3)no2)ccc1=O | - | -
COc1ccc(C(=O)Nc2cc3c4c(c2)CCC(=O)N4CCC3)cc1 | - | -
O=C(CC1CCCC1)Nc1nc(CSCc2ccc(F)cc2)cs1 | - | +
